Experiment [1] has as its target DNA repair nuclease/redox regulator APEX1 (Homo sapiens) (UniProt P27695). In words: qHTS Validation Assay for Inhibitors of the Human Apurinic/apyrimidinic Endonuclease 1 (APE1) (AID 1705;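 further: TAMRA fluorescence gain over two minutes as APE1 cuts a quenched THF abasic duplex; series mostly up to about 57 µM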). Summed up: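 Substrate: 50 nM final fluorophore/quencher THF-abasic duplex. Enzyme preincubated with compounds 15 min, RT. Progress derived from fluorescence difference, third minus first kinetic read.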

Experiment [2] deals with Endonuclease 4 (Escherichia coli (strain K12)) (UniProt P0A6C1). Description: Counterscreen for APE1 Inhibitors: qHTS Validation Assay for Inhibitors of Endonuclease IV (AID 1708). In a few lines: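 Conditions: 2 nM enzyme, 50 nM TAMRA/BHQ-2 substrate, pH 7.5 Tris buffer with 2 mM MgCl2, RT. Compound preincubation 15 min; readout three fluorescence reads 60 s apart, third-minus-first.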
In general terms: The purpose of a counterscreen is to sort out artefacts and off-target activity.

Experiment [3] in a line: qHTS for differential inhibitors of proliferation of Plasmodium falciparum line 7G8 (AID 1815;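 further: parasite growth measured after three days of incubation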; further: potency means the concentration at half of the fitted maximal effect). (In qHTS, concentration-response curves come from the screen itself.)
A short description of experiment [4]: qHTS for differential inhibitors of proliferation of Plasmodium falciparum line GB4 (AID 1816).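 Further: potency means the concentration at half of the fitted maximal effect; parasite growth measured after 72 h incubation.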 Conditions: Potency: Plasmodium falciparum GB4 proliferation inhibition.
Experiment [5] can be described thus: qHTS for differential inhibitors of proliferation of Plasmodium falciparum line 3D7 (AID 1876). Further: potency means the concentration at half of the fitted maximal effect.
A short description of experiment [6]: qHTS for differential inhibitors of proliferation of Plasmodium falciparum line D10 (AID 1877).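 Further: parasites grown with compound for 72 h before DNA staining.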 Further: potency means the concentration at half of the fitted maximal effect.
A short description of experiment [7]: qHTS for differential inhibitors of proliferation of Plasmodium falciparum line Dd2 (AID 1882). Further: nearly all actives have a fitted effect of over 65% in size. Further: potency means the concentration at half of the fitted maximal effect. Conditions: Potency: Plasmodium falciparum Dd2 proliferation inhibition. In a few lines:
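SYBR Green DNA fluorescence (ex 485, em 535 nm) after overnight lysis quantifies parasite growth; compound exposure lasted 72 h at 37 C on infected red cells at 2.5% hematocrit, 0.3% parasitemia (final). Artemisinin 0.29 uM and vehicle wells define normalization.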

The nature of experiment [8]: qHTS for differential inhibitors of proliferation of Plasmodium falciparum line W2 (AID 1883).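 Further: potency means the concentration at half of the fitted maximal effect; parasites grown with compound for 72 h before lysis and staining.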 Conditions: Potency: Plasmodium falciparum W2 proliferation inhibition.
Experiment [9] in a line: qHTS for differential inhibitors of proliferation of Plasmodium falciparum line HB3 (AID 1886).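 Further: parasites grown with compound for 72 h before SYBR Green readout.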 Further: potency means the concentration at half of the fitted maximal effect. Conditions: Potency: Plasmodium falciparum HB3 proliferation inhibition.
A short description of experiment [10]: qHTS Assay for Modulators of Human Peripheral Myelin Protein 22 (PMP22) Expression/Activity (AID 1967; active means well fitted curve in the direction sought with a large enough effect in the signal ratio; the % refers to the signal ratio). In a few lines: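 Engineered MSC80 cells, Pmp22-promoter green and EF-alpha red luciferase reporters; 24h compound treatment at 37 °C. Concentration-response fits on green, red and ratio signals, each overlap-corrected, with %Activity normalized to untreated wells.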

In experiment [11] the target is ATP-dependent DNA helicase Q1 (Homo sapiens) (UniProt P46063). In words: qHTS Validation Assay for Inhibitors of RecQ-Like Dna Helicase 1 (RECQ1) (AID 2353). In a few lines: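 RECQ1T1 50 nM; forked duplex (20 bp + 30-nt ss tails) 200 nM, ATP 2 mM final; pH 8.0, 2 mM MgCl2, 2.5 ug/ml poly(dI-dC); 15 min compound preincubation; discontinuous kinetic read over 2 h at RT.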

Experiment [12] can be described thus: Counterscreen for APE1 Inhibitors: Fluorescent Dye Displacement Validation Assay (AID 1707). In a few lines:
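Reaction mixture of 250 nM Thiazole Orange and 50 nM double-stranded abasic-site DNA was dispensed, compounds were pin-transferred, and fluorescence was read at endpoint (480 nm ex, 540 nm em). Reduced fluorescence indicated dye displacement by DNA binding.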

For experiment [13], the target named is Ferritin light chain (Equus caballus) (UniProt P02791). Description: qHTS Validation Assay for Identification of Novel General Anesthetics (AID 2323). Further: series mostly up to about 77 µM. In a few lines: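 Normalized fluorescence response, scaled between free 1-AMA and 1-AMA/apoferritin complex, fitted to a four-parameter Hill equation for concentration-effect values. Binding mix: 10 uM horse-spleen apoferritin, 50% saturated 1-AMA in PBS; read 380/535 nm after 10 min.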

Experiment [14] addresses alpha-glucosidase (Oryza sativa, rice) (UniProt Q653V4). In words: Counterscreen for Glucocerebrosidase Inhibitors: qHTS Assay for Rice alpha-Glucosidase at pH 5.0 (AID 997). In a few lines: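 Endpoint fluorogenic assay at pH 5.0: compounds (0.7 nM to 77 uM) titrated against 4 nM rice enzyme and 400 uM 4-MU-alpha-glucoside for 20 min at room temperature; NaOH/glycine stop, read ex 365/em 440 nm, Hill-fitted AC50.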

Experiment [15] has as its target RecQ-like DNA helicase BLM (Homo sapiens) (UniProt P54132). In words: qHTS Validation Assay for Inhibitors of Bloom's syndrome helicase (BLM) (AID 2364). Summed up: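 50 nM BLM preincubated 15 min at room temperature with compound in pH 8.0 Tris buffer containing 2.5 ug/ml poly(dI-dC); started with 200 nM TAMRA/BHQ-2 forked duplex and 2 mM ATP (final). Unwinding read as TAMRA fluorescence increase, two reads 2 h apart.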

Here are results for ten molecules from PubChem BioAssay (NCATS).

Inconclusive results are not listed. The source made the active and inactive calls. Unless noted, the call rests on the fitted dose curve; in most records, active means well fitted curve in the direction sought with a large enough effect; inconclusive means small, poorly fitted or top-dose-only effect, or another doubt; inactive means no such curve, though single readings can be large; an effect the other way counts as inactive or inconclusive. Residues, ends and D or L forms follow the SMILES beside them. *: point of attachment. Cbz = O=C(OCc1ccccc1)*

Sequence of ATP-dependent DNA helicase Q1 (Homo sapiens) (P46063 whole entry, looked up): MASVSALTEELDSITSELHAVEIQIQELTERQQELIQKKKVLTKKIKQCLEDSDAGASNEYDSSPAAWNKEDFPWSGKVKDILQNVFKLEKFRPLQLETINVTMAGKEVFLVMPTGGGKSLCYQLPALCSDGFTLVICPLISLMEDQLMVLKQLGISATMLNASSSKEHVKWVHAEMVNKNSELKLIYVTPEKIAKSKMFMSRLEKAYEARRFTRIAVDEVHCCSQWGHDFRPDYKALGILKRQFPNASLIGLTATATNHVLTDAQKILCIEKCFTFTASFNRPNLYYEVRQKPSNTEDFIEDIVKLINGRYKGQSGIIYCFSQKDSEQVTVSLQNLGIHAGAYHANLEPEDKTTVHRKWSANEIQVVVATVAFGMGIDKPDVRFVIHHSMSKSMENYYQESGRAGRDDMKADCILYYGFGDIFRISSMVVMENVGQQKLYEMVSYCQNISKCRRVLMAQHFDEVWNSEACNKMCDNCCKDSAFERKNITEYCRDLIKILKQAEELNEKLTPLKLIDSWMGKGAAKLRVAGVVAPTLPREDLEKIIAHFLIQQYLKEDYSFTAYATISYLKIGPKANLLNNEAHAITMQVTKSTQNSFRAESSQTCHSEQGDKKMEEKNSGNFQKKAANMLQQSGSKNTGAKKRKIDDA
Sequence of DNA repair nuclease/redox regulator APEX1 (Homo sapiens) (P27695 whole entry, looked up): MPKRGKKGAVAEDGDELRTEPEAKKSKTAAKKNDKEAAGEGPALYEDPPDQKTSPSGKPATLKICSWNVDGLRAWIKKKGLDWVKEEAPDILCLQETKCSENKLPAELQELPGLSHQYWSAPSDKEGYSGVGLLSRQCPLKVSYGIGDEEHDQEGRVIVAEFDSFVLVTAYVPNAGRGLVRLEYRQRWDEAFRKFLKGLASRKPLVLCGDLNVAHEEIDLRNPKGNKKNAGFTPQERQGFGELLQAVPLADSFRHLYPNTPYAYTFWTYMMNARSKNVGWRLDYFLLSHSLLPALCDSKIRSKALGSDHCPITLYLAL
Sequence of Ferritin light chain (Equus caballus) (P02791 2-175 limits assumed): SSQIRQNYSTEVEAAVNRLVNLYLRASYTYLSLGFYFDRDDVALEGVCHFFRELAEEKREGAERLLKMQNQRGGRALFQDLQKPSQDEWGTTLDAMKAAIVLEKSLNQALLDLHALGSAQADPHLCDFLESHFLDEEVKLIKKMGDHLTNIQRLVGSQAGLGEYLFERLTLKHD
Sequence of RecQ-like DNA helicase BLM (Homo sapiens) (P54132 whole entry, looked up): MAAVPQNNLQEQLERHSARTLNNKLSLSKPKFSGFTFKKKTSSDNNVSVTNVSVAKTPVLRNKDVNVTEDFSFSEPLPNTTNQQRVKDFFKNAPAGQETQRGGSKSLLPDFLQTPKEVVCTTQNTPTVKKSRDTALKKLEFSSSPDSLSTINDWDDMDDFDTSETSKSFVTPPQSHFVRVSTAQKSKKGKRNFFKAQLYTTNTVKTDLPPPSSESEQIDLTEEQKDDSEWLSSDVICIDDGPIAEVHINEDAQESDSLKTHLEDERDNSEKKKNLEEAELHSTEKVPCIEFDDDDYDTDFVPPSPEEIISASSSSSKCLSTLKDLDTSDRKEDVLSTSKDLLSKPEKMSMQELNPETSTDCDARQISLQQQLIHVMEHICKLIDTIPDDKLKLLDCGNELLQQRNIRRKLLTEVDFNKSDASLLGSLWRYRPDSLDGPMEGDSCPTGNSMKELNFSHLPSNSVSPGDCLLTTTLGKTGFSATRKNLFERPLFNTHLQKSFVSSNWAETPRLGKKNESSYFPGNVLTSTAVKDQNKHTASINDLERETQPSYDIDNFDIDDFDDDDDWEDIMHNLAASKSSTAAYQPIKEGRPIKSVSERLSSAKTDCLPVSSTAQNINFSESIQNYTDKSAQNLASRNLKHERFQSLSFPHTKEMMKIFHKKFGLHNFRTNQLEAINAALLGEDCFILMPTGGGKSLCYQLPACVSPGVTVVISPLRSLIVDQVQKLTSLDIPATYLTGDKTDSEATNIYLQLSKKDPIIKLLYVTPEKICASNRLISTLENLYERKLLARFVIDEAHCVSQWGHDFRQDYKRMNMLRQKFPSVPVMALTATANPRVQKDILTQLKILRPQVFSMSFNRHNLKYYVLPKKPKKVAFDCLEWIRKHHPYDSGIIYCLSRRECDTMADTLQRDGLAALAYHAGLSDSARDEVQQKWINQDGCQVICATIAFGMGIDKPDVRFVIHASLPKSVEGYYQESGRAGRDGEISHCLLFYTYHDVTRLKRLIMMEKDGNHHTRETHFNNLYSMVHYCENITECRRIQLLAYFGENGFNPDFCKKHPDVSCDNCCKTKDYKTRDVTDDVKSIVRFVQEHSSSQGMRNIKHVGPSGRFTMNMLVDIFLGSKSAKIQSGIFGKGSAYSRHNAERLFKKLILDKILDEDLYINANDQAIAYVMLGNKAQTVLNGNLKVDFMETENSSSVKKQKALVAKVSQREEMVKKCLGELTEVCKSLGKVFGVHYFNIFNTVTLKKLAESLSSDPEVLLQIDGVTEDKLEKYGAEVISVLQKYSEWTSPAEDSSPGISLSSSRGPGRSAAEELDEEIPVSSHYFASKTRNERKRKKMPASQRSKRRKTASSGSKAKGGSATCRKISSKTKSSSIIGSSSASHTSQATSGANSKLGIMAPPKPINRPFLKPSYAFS

In the case of `N#CC(=C(\N)Sc1ccccc1N)/C(C#N)=C(/N)Sc1ccccc1N`, the Potency entry in [1], in experiment [2] and in experiment [11] was “inactive” throughout. Besides, the Potency in [3] was 2.51 µM (active); in [4], 4.47 µM (active); in experiment [5] it was 3.98 µM (active); in experiment [6], 2 µM (active); in experiment [7], 7.08 µM (active); in [8], 2.82 µM (active). Also, the Potency in experiment [9] is 4.47 µM (active). Moreover, the molecule was called inactive in experiment [10].
On to `Cc1ccccc1/C=C/C1=NCCN1`, for which the Potency result in experiment [1], in [12], in experiment [13] and in [11] was “inactive” throughout. The Potency is 8.91 µM (active) in experiment [3], 11.2 µM (active) in [4], 12.6 µM (active) in [8] and 12.6 µM (active) in [9].
As to `CCCC(=O)NCCc1c2n(c3ccc(OC)cc13)CCCc1ccccc1-2`, the molecule was called inactive in [14]. The Potency result in experiment [1], in experiment [12] and in experiment [11] was “inactive” in each case. The Potency in experiment [3] was 3.55 µM (active); in experiment [4], 11.2 µM (active); in experiment [6], 12.6 µM (active); in [8], 7.94 µM (active); in [9], 11.2 µM (active).
For `S=C(S)N1CCCC1`, in [14], the molecule was classed as inactive. Also, the Potency entry in [12], in [2], in experiment [13], in experiment [11] and in experiment [15] was “inactive” in each case.
As for `COc1ccccc1N1CCN(CCN(C(=O)c2ccc(F)cc2)c2ccccn2)CC1`, the outcome in experiment [14] was inactive. Besides, the Potency entry in [12], in experiment [2] and in experiment [11] was “inactive” throughout. Besides, the Potency in experiment [8] was 8.91 µM (active).
Regarding `OC[C@H]1O[C@@H](n2cnc3cncnc32)[C@H](O)[C@@H]1O`, the Potency entry in experiment [1], in experiment [12], in [3], in [7] and in experiment [11] was “inactive” throughout. Besides, the Potency in [5] is 5.01 µM (active). Also, in [10], the molecule was called inactive.
For `Fc1ccc(CN(C2=NCCN2)c2c(Cl)cccc2Cl)cc1`, the result in experiment [14] was inactive. Besides, the Potency entry in experiment [1], in experiment [12], in [2] and in experiment [13] was “inactive” each time. For the same molecule, the Potency in experiment [3] is 6.31 µM (active); in experiment [4], 5.62 µM (active); in experiment [5], 11.2 µM (active); in experiment [7], 7.94 µM (active); in experiment [8], 3.55 µM (active).
Consider `CC(C)[C@H](NC(=O)OCc1ccccc1)C(=O)N[C@H](C=O)Cc1ccccc1` (Cbz-Val-Phe-aldehyde), for which, in experiment [14], the result was inactive. In addition, the Potency result in experiment [1], in [12], in experiment [2] and in experiment [11] was “inactive” throughout. Moreover, the Potency in [3] was 7.08 µM (active); in experiment [4], 4.47 µM (active); in [5], 2.82 µM (active); in experiment [6], 8.91 µM (active); in experiment [7] it was 4.47 µM (active); in [8], 2.82 µM (active). In addition, in [9], the Potency was 5.01 µM (active).
In the case of `NC(=O)CNCCC(c1ccccc1)c1ccccc1`, the result in experiment [14] was inactive. For the same molecule, the Potency result in experiment [1], in [12], in experiment [6], in experiment [9], in [13] and in [11] was “inactive” in each case. Further, the Potency was 4.47 µM (active) in experiment [3], 4.47 µM (active) in experiment [7] and 2.24 µM (active) in [8].
As for `O=c1ccc2c(OCCCCc3ccccc3)c3ccoc3cc2o1`, the molecule was called inactive in [14]. Moreover, the Potency result in experiment [1], in experiment [12], in experiment [13] and in experiment [11] was “inactive” each time. Also, the Potency was 11.2 µM (active) in [4], 12.6 µM (active) in [6] and 10 µM (active) in experiment [8].
